90 compounds from PubChem BioAssay AID485344 (National Center for Advancing Translational Sciences (NCATS), 2010) can be followed below.

Molecules are shown by their SMILES. In all, about 340,000 compounds went through this assay and about 6,900 (2%) were called active. The full list was thinned out, with actives kept by preference. Unmarked numbers belong to inactive results. Rule as the data show it: active = inhibition above about 30%; inactive = below that, where a call was filed.

D(2) dopamine receptor (Homo sapiens), sequence (P14416 whole entry, looked up): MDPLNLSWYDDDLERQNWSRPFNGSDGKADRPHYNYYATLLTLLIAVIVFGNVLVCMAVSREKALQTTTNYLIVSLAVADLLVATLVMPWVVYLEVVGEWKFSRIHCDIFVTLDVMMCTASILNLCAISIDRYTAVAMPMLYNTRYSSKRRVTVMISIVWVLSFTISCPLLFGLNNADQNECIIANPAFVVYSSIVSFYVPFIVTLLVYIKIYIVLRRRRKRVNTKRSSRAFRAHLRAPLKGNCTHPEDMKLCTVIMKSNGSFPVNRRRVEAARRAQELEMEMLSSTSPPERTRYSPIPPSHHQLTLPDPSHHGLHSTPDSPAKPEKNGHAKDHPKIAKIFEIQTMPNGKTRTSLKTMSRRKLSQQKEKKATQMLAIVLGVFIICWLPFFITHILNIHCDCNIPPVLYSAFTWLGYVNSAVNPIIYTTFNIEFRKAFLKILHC

For the test, the target named is D(2) dopamine receptor (Homo sapiens) (UniProt P14416). Put plainly: HTS Assay for Allosteric Antagonists of the Human D2 Dopamine Receptor: Primary Screen for Antagonists. Also: 0% is about no effect. Conditions: HEK293 TREx D2 cells, calcium flux, dopamine EC80; at 10 µM; hits give high values. An excerpt:
NIH Chemical Genomics Center [NCGC] NIH Molecular Libraries Probe Centers Network [MLPCN] MLPCN Grant: NS064831-01 Assay Submitter (PI): David Sibley Dopamine receptors (DARs) are involved in the etiology and/or therapy of a number of neuropsychiatric and endocrine disorders. For instance, all receptor-based antiparkinsonian drugs work via stimulating the D2 DAR subtype whereas all FDA-approved antipsychotic agents are antagonists of this receptor. […] There are three different types of allosteric modulators that we are seeking, two of which will stimulate or augment receptor signaling, allosteric agonists and potentiators, while the third, allosteric antagonists, will attenuate receptor signaling. The present primary screening assay measures compound antagonism after an EC80 addition of dopamine by tracking calcium flux in a […], inducible Hek293 Trex D2 cell line.
Freshly passaged cells are plated in 1536 well black, clear bottom plates at a density of 4000 cells/well in 3 ul of complete media containing 1x tetracycline inducer. After an overnight incubation at 30 C in 5% CO2, cells are loaded with 2 ul of the no wash Calcium Assay Kit (ABD Bioquest) and incubated at room temperature for 30 to 90 minutes. Agonist read: A 10 cycle (1 second/cycle) baseline measurement is taken and then the FDSS online 1536 pintool delivers 23 nl of compound library (as well as dopamine controls) to the plate. The plate is measured for kinetically at 1 cycle/sec for 180 seconds. Following the 180 second read, 1 ul of an EC80 (negative modulation assay) is delivered by an onboard pipette head. Measurements are taken kinetically for an additional 180 seconds.
In general, inhibition refers to the change of the read-out against control, counted positive when it falls. For `O=C(Cc1csc(Nc2nc(=S)[nH]c3ccccc23)n1)NCCCN1CCN(c2cccc(Cl)c2)CC1`, the inhibition is 69.4% (active).
Consider `Cc1ccc(NC(=O)CC2S/C(=N/N=C3\CCCc4ccccc43)NC2=O)cc1` (stereo not given), for which the inhibition is -3.76%.
The result for `CSCCC(NC(=O)c1ccccc1)C(=O)N1CCN(Cc2ccc(Cl)cc2)CC1` (stereo not given) reads -14.3%; that for `CCN(C(=O)COC(=O)/C=C/c1nc2ccccc2s1)C1CCS(=O)(=O)C1` (stereo not given), 31.7% (active).
The result for `O=C(CSc1ccccc1)Nc1cccc(S(=O)(=O)N2CCOCC2)c1` reads 12.8%.
With `CCN(CC)S(=O)(=O)c1ccc2[nH]c(=O)cc(C(=O)N(C)C3CCS(=O)(=O)C3)c2c1` (stereo not given), the inhibition was -4.37%.
The result for `Clc1ccc(CN2CCCCCC2)cc1Cl` reads 26.4%; that for `O=C1/C(=C/c2ccc(F)cc2)SC(=S)N1CCCC(=O)N1CCCCC1CCO` (stereo not given), 31.6% (active).
Under `COc1cccc(CNC(=O)CCC2CCCN(C(=O)c3ccoc3C)C2)c1` (stereo not given) stands -10.4%; under `CCCCN(CCCC)CC(O)Cn1c2ccccc2c(=O)c2ccccc21` (stereo not given), 0.545%.
The result for `O=C(c1cc2ccccc2o1)N1CCN(S(=O)(=O)c2ccc(Cl)s2)CC1` reads 17.4%; that for `COC(=O)c1ccc(CN2CCC(CO)(Cc3ccc(OC)cc3)CC2)cc1`, 63.2% (active); that for `CC(C)OCCCNc1ncnc2c1[nH]c1ccc(F)cc12`, -11.8%.
With `COc1cc(C2C(C#N)=C(C)NC3=C2C(=O)CC(C)(C)C3)ccc1O` (stereo not given), the inhibition was -7.78%.
Under `COc1cccc(-c2cc(C(=O)N3CCN(c4ccccc4OC)CC3)no2)c1` stands 3.44%.
The result for `COc1ccc(N(CC(=O)N/N=C/c2cccc3c2OCCO3)S(=O)(=O)c2ccc(NC(C)=O)cc2)cc1` reads 44.5% (active); that for `O=C(CCc1ccc(S(=O)(=O)N2CCOCC2)cc1)Nc1ccc2ccccc2c1`, -58.3%.
In the case of `O=C(c1ccc(Cl)c(S(=O)(=O)N2CCCCCC2)c1)N1CCN(c2ccc(O)cc2)CC1`, the inhibition was 4.16%.
Under `CNC(=O)C(NC(=O)c1ccccc1)=C(C)C` stands -6.51%.
Under `COc1ccc(Nc2cc(Cl)ccc2C(=O)O)cn1` stands 9.54%.
Under `CCO[C@H]1OC(C(=O)N2CCCCCCC2)=C[C@@H](c2ccc(C(F)(F)F)cc2)[C@@H]1CCCO` stands 30.3% (active); under `CCOC(=O)N1CCN(C(=O)CSc2nc(=O)n3cccc(C)c3n2)CC1`, -1.99%.
In the case of `CN1CCN(S(=O)(=O)c2cccc(C(=O)Nc3sccc3C#N)c2)CC1`, the inhibition was 0.535%.
Consider `CC1(C)CC(=O)C=C(c2ccc3ncccc3c2)C1`, for which the inhibition is -2.57%.
The result for `CCCCn1c(O)c(N=NC(=O)Cn2c(C(F)(F)F)nc3ccccc32)c2ccccc21` reads 16.8%; that for `CCC(=O)c1cc(F)ccc1OCC(=O)Nc1ccc2c(c1)OCCO2`, -15.9%; that for `COc1cccc(C2CC(c3cccs3)=NN2C(=O)CSC2=NCCS2)c1OC` (stereo not given), 31.4% (active).
Turning to `COc1ccc(NC(=S)N2CCC(NC(=O)c3cccc(F)c3)CC2)cc1`, the inhibition is -6.43%.
Under `Cc1cc(OCCCN2CCN(Cc3ccccc3)CC2)ccc1[N+](=O)[O-]` stands -14.3%; under `CCOC(=O)C(=O)Nc1nc(-c2ccccc2)c(CC)s1`, 8.31%; under `COc1cc(CNCc2ccc(OC)c3ccccc23)cc(OC)c1OC`, 33% (active).
Under `CCOc1cccc2cc(C(=O)OCC(=O)Nc3c(C)cccc3CC)c(=O)oc12` stands 17.6%.
Take `Brc1ccccc1CN1CCC(Cc2ccccc2)CC1`: the inhibition was 17.7%.
Under `Cc1cc(NC(=O)c2cnn3cccnc23)n(-c2ccccc2)n1` stands 5.9%; under `O=C(NNC(=O)c1ccc(-n2cncn2)c([N+](=O)[O-])c1)c1ccccc1`, 1.81%.
Consider `CCN(CC)CCC(c1ccc2c(c1)OCO2)c1c(OC)cc(OC)c2c(-c3ccccc3)cc(=O)oc12` (stereo not given), for which the inhibition was 13.4%.
Under `Cc1ccc(OCCCCN2CCCCC2)c(Br)c1` stands 73.5% (active).
The result for `CC(=O)c1cccc(NC(=O)CN2C(=O)c3cccnc3Oc3ccc(Cl)cc32)c1` reads 8.77%; that for `Cc1ccc(Cl)cc1NC(=O)COC(=O)C1CCCCC1`, -6.03%; that for `Cc1ccccc1Nc1nc(N)nc(COC(=O)CCC(=O)c2ccc(F)cc2)n1`, 2.44%.
Under `COc1cc(C(=O)N2CCN(C/C=C/c3ccccc3)CC2)cc(OC)c1C` stands 0.0553%; under `CC1CCCCN1C(=O)CCS(=O)(=O)Cc1ccccc1` (stereo not given), 3.72%; under `CCn1cc(C(=O)N2CCN(C3CCCCC3)CC2)c2cc(OC)c(OC)cc2c1=O`, 2.69%.
`CC(=O)Nc1ccc(S(=O)(=O)NC(C)C(=O)OCCOc2ccc(F)cc2)cc1` (stereo not given): the inhibition was 8.18%.
The result for `O=C(CCc1nnc(CCCCc2ccccc2)o1)NC(c1cccnc1)C(F)(F)F` (stereo not given) reads 32.7% (active); that for `CCOC(=O)N1CCN(C(=O)COC(=O)c2cccc(S(C)(=O)=O)c2)CC1`, -13.9%.
With `O=C(COc1coc(CN2CCN(c3ccccc3)CC2)cc1=O)Nc1ccccc1F`, the inhibition is 16.7%.
With `OCCC1CN(Cc2ccccc2-c2ccco2)CCN1Cc1ccsc1` (stereo not given), the inhibition was -17.4%.
The result for `CCN1CCN(C(=O)c2ccccc2N(C)S(=O)(=O)c2ccc(C)cc2)CC1` reads 40.9% (active).
The result for `O=C(CCNC(=O)c1ccccc1Cl)NCc1ccco1` reads -26.5%; that for `O=C1c2ccccc2S(=O)(=O)N1CC(O)Cn1c2ccccc2c2ccccc21` (stereo not given), 26.9%.
For `Cc1cccc(-n2c(Cc3cc(=O)[nH]c(=O)[nH]3)nnc2SC(C)C)c1`, the inhibition is -16%.
For `O=C(NCCCN1CCCCCC1)C1CC(=O)N(C2CCCC2)C1` (stereo not given), the inhibition was -15.4%.
Under `CS(=O)(=O)c1ccc2nc(NC(=O)CN3CCCCCC3)sc2c1` stands -16.3%; under `OC(COc1ccc2c(c1)CCC2)CN1CCN(c2cccc(Cl)c2)CC1` (stereo not given), 39.2% (active); under `Cc1cc(C)nc(SCC(=O)N(C)C)n1`, 7.94%.
On to `Cc1ccc(C(=O)CN2C(=O)NC3(CCOc4ccccc43)C2=O)s1` (stereo not given), for which the inhibition is -0.39%.
The result for `Cc1ccc(NC(=O)Cc2nc(COC(=O)C(C)NS(=O)(=O)c3ccc(C)cc3)cs2)cc1` (stereo not given) reads 2.42%.
The result for `Cc1cccc(NC(=O)N2CCCCCC2)c1C` reads 9.43%; that for `Cc1ccc2c(CN3CCN(S(=O)(=O)c4ccccc4C(F)(F)F)CC3)cc(=O)oc2c1`, -23.9%; that for `Cc1ccc(OCC(O)CN2CCN(CC(O)COc3ccc(C)cc3Cl)CC2)c(Cl)c1` (stereo not given), 78.4% (active).
The result for `O=C(c1cn(-c2ccccc2)nc1-c1cccnc1)N1CCN(S(=O)(=O)c2ccccc2F)CC1` reads 17.6%.
Regarding `CCOc1ccc(C(=O)NCC(=O)N2CCCCCCC2)cc1OCC`, the inhibition was -3.78%.
Under `Cc1cc(Br)ccc1NC(=S)NC1CCCC1` stands 9.66%; under `NC(=O)NC(CC(=O)NNC(=O)c1ccccn1)c1ccc(Cl)cc1` (stereo not given), 35.3% (active).
Under `CSc1nc(-c2ccco2)nn1C(=O)CCc1ccccc1` stands 10.1%.
Consider `COc1ccc(C(=O)OC(C)C(=O)NC2CCCC2)cc1S(=O)(=O)N1CCOCC1` (stereo not given), for which the inhibition was -6.41%.
The result for `CCOc1ccc(C(C(=O)NC2CCCC2)N(C(=O)c2snc(C(N)=O)c2N)C2CCCC2)cc1` (stereo not given) reads -2.16%.
The result for `COC(=O)CNS(=O)(=O)c1ccc(Cc2ccc(S(=O)(=O)NCC(=O)OC)cc2)cc1` reads 41.3% (active); that for `CC1CCCCC1NC(=O)COC(=O)Cc1ccc(Cl)cc1` (stereo not given), -14.4%; that for `COc1ccc(C(=O)NCc2ccc(C)cc2)cc1S(=O)(=O)N1CCCC1`, -8.88%.
Turning to `O=C(Cc1ccc(Cl)cc1)NC1CCS(=O)(=O)C1` (stereo not given), the inhibition was -2.94%.
The result for `CCN(CC(=O)Nc1ccc(OC)cc1)C(=O)CSCc1ccc(C)cc1` reads 7.06%; that for `CCCC1C(=O)N2C(N(C)C)=Nc3ccc(C)cc3N2C1=O` (stereo not given), -7.75%.
Under `COC(=O)c1sc(NC(=O)COC(=O)C2CCC2)c(C(=O)OC)c1C` stands 3.68%; under `COc1ccccc1CNC(=O)COC(=O)c1sc(C)nc1C`, 16.2%; under `O=[N+]([O-])c1ccc(O)c(/C=N/Nc2ccccc2[N+](=O)[O-])c1`, 20.9%.
For `COc1ccc(C2CC(=O)Oc3ccc(C(C)(C)C)cc32)cc1` (stereo not given), the inhibition was 40.2% (active).
Under `Cc1nc(N2CCN(c3ccccn3)CC2)c2c(C)c(C(=O)Nc3ccc(F)cc3)sc2n1` stands 8.07%; under `CC(C(=O)N1CCc2ccccc21)N(C)CC(=O)Nc1ccc(F)cc1` (stereo not given), 17.3%.
Under `CC1CCCCC12NC(=O)N(CC(=O)Nc1ccc(S(=O)(=O)Nc3ncccn3)cc1)C2=O` (stereo not given) stands 14.7%; under `COc1ccc(CCNC(=O)COC(=O)Cc2cccc(F)c2)cc1`, 6.51%; under `O=C(CSc1cccc[n+]1[O-])c1ccc(Cl)cc1`, 11.7%.
Turning to `Cc1nnsc1C(=O)N/N=C/c1ccccc1Cl`, the inhibition was -8.27%.
Under `O=C(O)c1cccnc1Sc1ncnc2sc3c(c12)CCC3` stands 34.2% (active).
The result for `O=C(c1c(F)cccc1F)N1CCN(S(=O)(=O)c2ccc3c(c2)OCCO3)CC1` reads 8.79%; that for `COC(=O)c1ccc(COC(=O)CNC(=O)c2cccc(OC)c2)o1`, -4.34%.
Under `CCOc1ccc2oc(C(=O)N(CC)CC(=O)Nc3ccc(NC(C)=O)cc3)c(C)c2c1` stands -21.5%; under `CCc1nnc(NC(=O)c2cc(S(=O)(=O)N3CCCCC3)ccc2C)s1`, -4.7%; under `CN(CC(=O)NC1CCN(Cc2ccccc2)CC1)S(=O)(=O)c1ccc(Cl)s1`, 68.5% (active).
